Some test systems named below: NCI-H23 lung; NCI-H226 lung; NCI-H322M lung; HOP-62 NSCLC; NCI-H460 lung; HOP-92 NSCLC; NCI-H522 lung; A549/ATCC NSCLC; 786-0 renal; COLO 205 colon; DU-145 prostate; K-562 leukemia; MALME-3M melanoma; MDA-MB-231 breast; RXF 393 renal; SF-268 CNS; SF-295 CNS; SF-539 CNS; UACC-257 melanoma; M14 melanoma.
Common to all, as to experiment: NCI-60 one-dose screen, 48 h (100 = growth as untreated, 0 = no growth, -100 = all killed)
Holding throughout (conditions): 10 µM unless noted

This note sets out measurements from PubChem BioAssay (NCI).

Each structure is given as a SMILES string. About 83,000 compounds went through this panel and 20% of them were active in at least one assay; those are over-represented in the sample as a whole.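 Values shown are percent growth following 48 h exposure of cells in 96-well plates to a single concentration of compound; below 10 was considered active.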 Unmarked numbers belong to inactive results. Calls of active or inactive are those of the source.

Turning to `Nc1ccccc1NC(=O)c1ccc(CN2CCC/C(=C\c3cccc(Cl)c3)C2=O)cc1`, the growth with NCI-H23 lung was 21.1%; in the assay on NCI-H226 lung, 40%; in the assay on NCI-H322M lung, 40.8%; in the assay with HOP-62 NSCLC it was 19%; with NCI-H460 lung it was 7.66% (active); in the assay with HOP-92 NSCLC, 44.1%. Also, the growth was -32% (active) in the assay on NCI-H522 lung; 33% in the assay on A549/ATCC NSCLC; 14.2% in the assay with 786-0 renal; -51.8% (active) in the assay with COLO 205 colon; 8.37% (active) in the assay on DU-145 prostate; 4.21% (active) with K-562 leukemia. The growth was 63.7% with MALME-3M melanoma; -2.78% (active) in the assay with MDA-MB-231 breast; 20.6% with RXF 393 renal; 3.92% (active) with SF-268 CNS; 25.5% in the assay on SF-295 CNS; 5.47% (active) in the assay with SF-539 CNS. Besides, the growth with UACC-257 melanoma is 37.7%; with M14 melanoma, 24%.
With `COc1cc(C2NC(c3cc(OC)c(OC)c(OC)c3)C(C#N)(C#N)C2(C#N)C#N)cc(OC)c1OC` (stereo not drawn), the growth with NCI-H23 lung was 101%; in the assay on NCI-H226 lung, 91.5%; in the assay on NCI-H322M lung, 100%; in the assay on HOP-62 NSCLC it was 94.8%; in the assay with NCI-H460 lung, 104%; with HOP-92 NSCLC it was 96.5%. The growth in the assay on NCI-H522 lung is 95.6%; with A549/ATCC NSCLC it was 103%; in the assay on 786-0 renal it was 97%; in the assay on COLO 205 colon, 101%; with DU-145 prostate it was 102%; in the assay on K-562 leukemia, 109%. Further, the growth in the assay with MALME-3M melanoma is 96%; in the assay with MDA-MB-231 breast it was 97.3%; with RXF 393 renal it was 114%; with SF-268 CNS it was 105%; with SF-295 CNS, 99.8%; with SF-539 CNS, 95.8%. The figures for the growth in the assay with UACC-257 melanoma and in the assay with M14 melanoma were 106% and 92.9%, respectively.
With `CS(=O)(=O)c1ccc(-c2cc(-c3nnc(SCC(=O)Nc4ccc(C(=O)/C=C/c5ccc(Cl)cc5)cc4)n3-c3ccccc3)c3ccccc3n2)cc1`, the growth is 97.8% with NCI-H23 lung; 94.6% in the assay with NCI-H226 lung; 89.8% with NCI-H322M lung; 95.1% with HOP-62 NSCLC; 99.1% with NCI-H460 lung; 110% with HOP-92 NSCLC. Moreover, the growth with NCI-H522 lung was 90%; with A549/ATCC NSCLC, 91.5%; in the assay on 786-0 renal, 93%; in the assay on COLO 205 colon, 106%; in the assay with DU-145 prostate, 105%; in the assay with K-562 leukemia, 89.9%. Also, the growth in the assay on MALME-3M melanoma was 104%; with MDA-MB-231 breast, 92.1%; with RXF 393 renal it was 92.3%; with SF-268 CNS it was 81.7%; with SF-295 CNS, 96%; in the assay on SF-539 CNS it was 87.5%. The values for the growth in the assay with UACC-257 melanoma and in the assay with M14 melanoma were 107% and 97.5%, respectively.
`C=CCn1c(SCC(=O)Nc2ccc(C(=O)/C=C/c3cc(OC)c(OC)c(OC)c3)cc2)nnc1-c1cc(OC)c(OC)c(OC)c1`: the growth is 55.2% in the assay with NCI-H23 lung; 35.9% with NCI-H226 lung; 85.5% in the assay on NCI-H322M lung; 55% with HOP-62 NSCLC; 31.4% in the assay on NCI-H460 lung; 82.2% in the assay with HOP-92 NSCLC. In addition, the growth was 47% with NCI-H522 lung; 47.2% with A549/ATCC NSCLC; 53.6% with 786-0 renal; 41.2% in the assay on COLO 205 colon; 24.2% in the assay on DU-145 prostate; 6.9% (active) in the assay with K-562 leukemia. Moreover, the growth in the assay on MALME-3M melanoma was 92.4%; in the assay with MDA-MB-231 breast, 49.3%; in the assay with RXF 393 renal, 21.4%; in the assay on SF-268 CNS it was 34.9%; in the assay on SF-295 CNS, 60.4%; in the assay on SF-539 CNS, 4.95% (active). Also, the growth with UACC-257 melanoma is 64.1%; in the assay with M14 melanoma, 18.6%.
For the molecule `C=Cc1cc[n+](CCCCCCCCCCCC)cc1`, the growth in the assay with NCI-H23 lung was 102%; in the assay on NCI-H226 lung it was 103%; with NCI-H322M lung it was 114%; with HOP-62 NSCLC, 111%; in the assay with NCI-H460 lung, 98.3%; with HOP-92 NSCLC, 134%. For the same molecule, the growth in the assay with NCI-H522 lung was 110%; in the assay with A549/ATCC NSCLC it was 103%; with 786-0 renal it was 106%; in the assay with COLO 205 colon, 118%; in the assay on DU-145 prostate, 105%; in the assay with K-562 leukemia, 93.8%. The growth was 111% in the assay with MALME-3M melanoma; 99.9% in the assay on MDA-MB-231 breast; 99.7% in the assay on SF-268 CNS; 106% in the assay with SF-295 CNS; 104% in the assay with SF-539 CNS; 111% in the assay on UACC-257 melanoma.
Take `Clc1nc(Cl)c2ncn(CCOCCn3cnc4c(Cl)nc(Cl)nc43)c2n1`: the growth with NCI-H23 lung is -78.5% (active); with NCI-H226 lung, -74.2% (active); with NCI-H322M lung, -97.1% (active); in the assay on HOP-62 NSCLC, -71.8% (active); with NCI-H460 lung, -62.8% (active); in the assay with HOP-92 NSCLC, -93.2% (active). In addition, the growth is -85.4% (active) with NCI-H522 lung; -76.2% (active) in the assay with A549/ATCC NSCLC; -92.9% (active) in the assay on 786-0 renal; -65.2% (active) in the assay with COLO 205 colon; -99.1% (active) with DU-145 prostate; -62.9% (active) in the assay with K-562 leukemia. The growth was -73.2% (active) in the assay with MALME-3M melanoma; -89.9% (active) with MDA-MB-231 breast; -83.3% (active) in the assay with SF-268 CNS; -91.9% (active) with SF-295 CNS; -89.9% (active) with SF-539 CNS; -89.7% (active) with UACC-257 melanoma. In addition, the growth in the assay on M14 melanoma was -84.9% (active).
On to `COc1ccc(-c2nc(N/N=C/c3ccco3)nc(N3CCOCC3)c2C#N)cc1`, for which the growth in the assay on NCI-H23 lung is 81%; with NCI-H226 lung, 84.8%; with NCI-H322M lung it was 87.1%; in the assay with HOP-62 NSCLC, 68.1%; in the assay with NCI-H460 lung, 66.4%; in the assay on HOP-92 NSCLC, 49.2%. For the same molecule, the growth in the assay on NCI-H522 lung was 76.9%; with A549/ATCC NSCLC it was 81.9%; in the assay on 786-0 renal it was 54.7%; in the assay on COLO 205 colon it was 85.7%; with DU-145 prostate it was 93.2%; in the assay with K-562 leukemia it was 87.6%. The growth in the assay with MALME-3M melanoma was 59.5%; in the assay with MDA-MB-231 breast it was 86.1%; in the assay with SF-268 CNS it was 80.1%; with SF-295 CNS it was 90.1%; in the assay on SF-539 CNS it was 74.2%; with UACC-257 melanoma, 94.8%.
As to `CCCc1cc2c(cc1Br)OCO2`, the growth in the assay on NCI-H23 lung is 96.2%; in the assay with NCI-H226 lung it was 106%; in the assay on NCI-H322M lung it was 108%; in the assay with HOP-62 NSCLC, 84%; in the assay on NCI-H460 lung it was 106%; in the assay with HOP-92 NSCLC, 86.9%. Moreover, the growth was 87.9% in the assay on NCI-H522 lung; 80.7% in the assay with A549/ATCC NSCLC; 89.3% with 786-0 renal; 109% in the assay with COLO 205 colon; 111% in the assay with DU-145 prostate; 121% in the assay on K-562 leukemia. Moreover, the growth was 117% with MALME-3M melanoma; 113% in the assay with MDA-MB-231 breast; 106% in the assay on SF-268 CNS; 96.5% in the assay on SF-295 CNS; 98.8% with SF-539 CNS; 91.5% with UACC-257 melanoma.
